From the supplement of paper PMC10732440
± gives the standard deviation of the averaged measurements.

These compounds were tested on Caenorhabditis elegans N2 infected with Nematocida parisii ERTm1 (assay: progeny production relative to DMSO uninfected control; higher = more progeny despite microsporidia infection (inhibition of infection with low host toxicity)). Conditions: infection time 6 days; 40 µM.
Outline: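 Values give progeny production relative to spore-free vehicle wells, as a percentage averaged across replicates. For each of three runs per compound and dose, 100 bleach-synchronised wild-type C. elegans L1 larvae per well were grown in 96-well plates with K-medium, E. coli OP50, 15,000 N. parisii spores/μL and compound at 100 μM or 40 μM in 1% DMSO. After 6 days of shaking at 21°C, worms were Rose Bengal-stained, flatbed-scanned and counted with WorMachine.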

Compound	progeny production [%]
O=C(Nc1ccc(-c2ccccc2)cc1)C1=C(O)C(Cc2ccccc2)OC1=O (stereo not given)	5.44 ± 3.9
CCC(CC)[C@H](NC(C)=O)[C@@H]1[C@H](O)[C@@H](C(=O)O)C[C@H]1NC(=N)N	6.29 ± 2.5
CC(C)Nc1ncnc2c1cnn2-c1ccc(Cl)cc1	8.31 ± 1.1
Cc1ccc(N2CCC(CCOc3ccc(S(C)(=O)=O)cc3)CC2)nn1	4.13 ± 1
CC(C)(C)c1ccc(C(=O)NC(=O)N2CCCc3ccccc32)cc1	4.23 ± 2.6
CCCNc1ccc(S(=O)(=O)Nc2cc(C)on2)cc1	3.09 ± 1.4
O=C(Nc1nnc(-c2ccc(Cl)cc2)o1)c1ccc(F)cc1	9.22 ± 7.4
Cn1c2ccccc2c(=O)c2c(O)cccc21	3.85 ± 0.59
COc1c(NC(=O)[C@H]2CC[C@@H](COc3ccc([N+](=O)[O-])cc3)CC2)c(F)cc2c(=O)c(C(=O)O)cn(C3CC3)c12	4.64 ± 2.9
O=C(Nc1ccc(N2CCN(C(=O)c3ccccc3)CC2)cc1)c1ccc2c(c1)OCO2	5.03 ± 1.4
Fc1cccc(Cl)c1C1CC(c2ccc(Cl)cc2)Nc2nnnn21 (stereo not given)	4.5 ± 4.2
CCO/N=C/c1ccc(OCCCCN2CCN(c3ccncc3)C2=O)cc1	5.24 ± 4.2
CCC[C@@H]1C[C@@H](C(=O)N[C@@H]([C@H]2O[C@H](SC)[C@H](O)[C@@H](O)[C@H]2O)[C@H](C)Cl)N(C)C1	6.74 ± 4.3
COc1ccc(COc2cc3oc(=O)c4cc(C(C)O)ccc4c3cc2OC)cc1 (stereo not given)	5.78 ± 0.94
O=C(N[C@H](CCS)C(=O)N[C@H](Cc1ccccc1)C(=O)O)c1cc2ccccc2[nH]1	6.68 ± 3.5
CC[C@@H](CO)NCCN[C@@H](CC)CO	4.98 ± 2.4
CN1c2ccc(Cl)cc2N(c2ccccc2)C(=O)c2cn(Cc3ccc(CN4CCOCC4)cc3)nc21	5.41 ± 0.76
CCC(C)(C)c1ccc(CC(C)CN2C[C@@H](C)O[C@@H](C)C2)cc1 (stereo not given in full)	4.64 ± 0.33
N#CCN1C(=O)COc2cc(F)c(N3C(=O)c4ccccc4C3=O)cc21	3.98 ± 0.99
O=C(NC(=O)N1CCCc2ccccc21)c1ccc(Cl)cc1Cl	3.48 ± 1.1

Compound	progeny production [%]
CC1(C)[C@H](C(=O)O)N2C(=O)C[C@H]2S1(=O)=O	4.44 ± 0.8
CC(C)(C)NC(=O)N[C@H](C(=O)N1C[C@H]2[C@@H]([C@H]1C(=O)NC(CC1CCC1)C(=O)C(N)=O)C2(C)C)C(C)(C)C (stereo not given in full)	3.73 ± 0.22
NC(=O)c1cnc2ccc(S(=O)(=O)c3ccccc3)cc2c1Nc1ccc(O)cc1	6.94 ± 3.1
C=CCc1cc(Cc2cnc(N)nc2N)cc(OC)c1O	3.9 ± 1.6
CCOC(=O)N1CCN(c2ccc(Cl)cc2)CC1	4.15 ± 1.7
CC(C)(C)c1cc(C(=O)/C(C#N)=N/Nc2cccc(Cl)c2)no1	4.44 ± 0.8
N=C(N)NCCCCC(=O)Nc1cc(C(F)(F)F)cc(NC(=O)c2cc(C(=O)Nc3cc(C(F)(F)F)cc(NC(=O)CCCCNC(=N)N)c3O[C@@H]3CCNC3)ncn2)c1O[C@@H]1CCNC1	7.1 ± 7.2
O=S(=O)(Nc1ccc(-n2cccc2)cc1)c1ccc(Cl)c(Cl)c1	6.12 ± 3.2
CN1CCN(c2ccc3[nH]c(-c4ccc5[nH]c(-c6ccc(O)cc6)nc5c4)nc3c2)CC1	6.36 ± 1.4
O=C(NC(=O)N1CCCc2ccccc21)c1cccc(Cl)c1	2.7 ± 0.83
COc1ccc(C2CNC(=O)C2)cc1OC1CCCC1 (stereo not given)	4.65 ± 2.2
COc1ccc(CNC(=O)C(NS(=O)(=O)c2ccc3nc(C)sc3c2)C(C)C)cc1 (stereo not given)	4.14 ± 1.6
COc1cc(Cc2cnc(N)nc2N)cc(OC)c1OC	1.91 ± 0.77
CS(=O)(=O)c1ccc(Oc2ccc(Cl)cc2)cc1	2.98 ± 0.48
O=C(/C=C\n1cnc(-c2cc(C(F)(F)F)cc(C(F)(F)F)c2)n1)NNc1ccccn1	3.49 ± 1.1
CC(C)(C)c1ccc(Oc2ccc(N)cc2)cc1	3.17 ± 1.1
O=C1NC(=O)C(Br)=C1Br	12.2 ± 12
COc1ccc(CNC(=O)C2CCN([C@H](C)c3cccc4ccccc34)CC2)cc1	4.66 ± 2.1
CC(=O)N1CCN(c2ccc(OCC3COC(Cn4ccnc4)(c4ccc(Cl)cc4Cl)O3)cc2)CC1 (stereo not given)	5.16 ± 2.3
CC(Oc1ccc(Cl)cc1Cl)C(=O)NCc1ccc2c(c1)OCO2 (stereo not given)	3.27 ± 0.72

Same assay, conditions: infection time 6 days; 100 µM

Compound	progeny production [%]
O=C(Nc1ccc(-c2ccccc2)cc1)C1=C(O)C(Cc2ccccc2)OC1=O (stereo not given)	6.02 ± 4.2
CCC(CC)[C@H](NC(C)=O)[C@@H]1[C@H](O)[C@@H](C(=O)O)C[C@H]1NC(=N)N	7.52 ± 7.1
CC(C)Nc1ncnc2c1cnn2-c1ccc(Cl)cc1	4.15 ± 2.5
Cc1ccc(N2CCC(CCOc3ccc(S(C)(=O)=O)cc3)CC2)nn1	11.1 ± 10
CC(C)(C)c1ccc(C(=O)NC(=O)N2CCCc3ccccc32)cc1	22.1 ± 18
CCCNc1ccc(S(=O)(=O)Nc2cc(C)on2)cc1	14 ± 3.8
O=C(Nc1nnc(-c2ccc(Cl)cc2)o1)c1ccc(F)cc1	12.6 ± 4.1
Cn1c2ccccc2c(=O)c2c(O)cccc21	13.6 ± 7.8
COc1c(NC(=O)[C@H]2CC[C@@H](COc3ccc([N+](=O)[O-])cc3)CC2)c(F)cc2c(=O)c(C(=O)O)cn(C3CC3)c12	8.01 ± 7.4
O=C(Nc1ccc(N2CCN(C(=O)c3ccccc3)CC2)cc1)c1ccc2c(c1)OCO2	15.6 ± 10
Fc1cccc(Cl)c1C1CC(c2ccc(Cl)cc2)Nc2nnnn21 (stereo not given)	7.47 ± 2.1
CCO/N=C/c1ccc(OCCCCN2CCN(c3ccncc3)C2=O)cc1	9.79 ± 7.8
CCC[C@@H]1C[C@@H](C(=O)N[C@@H]([C@H]2O[C@H](SC)[C@H](O)[C@@H](O)[C@H]2O)[C@H](C)Cl)N(C)C1	7.36 ± 5.1
COc1ccc(COc2cc3oc(=O)c4cc(C(C)O)ccc4c3cc2OC)cc1 (stereo not given)	10.9 ± 7
O=C(N[C@H](CCS)C(=O)N[C@H](Cc1ccccc1)C(=O)O)c1cc2ccccc2[nH]1	11.3 ± 6.7
CC[C@@H](CO)NCCN[C@@H](CC)CO	6.91 ± 5.6
CN1c2ccc(Cl)cc2N(c2ccccc2)C(=O)c2cn(Cc3ccc(CN4CCOCC4)cc3)nc21	6.28 ± 3
CCC(C)(C)c1ccc(CC(C)CN2C[C@@H](C)O[C@@H](C)C2)cc1 (stereo not given in full)	23 ± 23
N#CCN1C(=O)COc2cc(F)c(N3C(=O)c4ccccc4C3=O)cc21	15.2 ± 12
O=C(NC(=O)N1CCCc2ccccc21)c1ccc(Cl)cc1Cl	19.2 ± 21

Compound	progeny production [%]
CC1(C)[C@H](C(=O)O)N2C(=O)C[C@H]2S1(=O)=O	10.7 ± 7.8
CC(C)(C)NC(=O)N[C@H](C(=O)N1C[C@H]2[C@@H]([C@H]1C(=O)NC(CC1CCC1)C(=O)C(N)=O)C2(C)C)C(C)(C)C (stereo not given in full)	7.69 ± 4.1
NC(=O)c1cnc2ccc(S(=O)(=O)c3ccccc3)cc2c1Nc1ccc(O)cc1	17.7 ± 11
C=CCc1cc(Cc2cnc(N)nc2N)cc(OC)c1O	12.4 ± 5.1
CCOC(=O)N1CCN(c2ccc(Cl)cc2)CC1	12.1 ± 18
CC(C)(C)c1cc(C(=O)/C(C#N)=N/Nc2cccc(Cl)c2)no1	13.4 ± 11
N=C(N)NCCCCC(=O)Nc1cc(C(F)(F)F)cc(NC(=O)c2cc(C(=O)Nc3cc(C(F)(F)F)cc(NC(=O)CCCCNC(=N)N)c3O[C@@H]3CCNC3)ncn2)c1O[C@@H]1CCNC1	3.98 ± 2.8
O=S(=O)(Nc1ccc(-n2cccc2)cc1)c1ccc(Cl)c(Cl)c1	35.7 ± 29
CN1CCN(c2ccc3[nH]c(-c4ccc5[nH]c(-c6ccc(O)cc6)nc5c4)nc3c2)CC1	15.4 ± 12
O=C(NC(=O)N1CCCc2ccccc21)c1cccc(Cl)c1	19.9 ± 14
COc1ccc(C2CNC(=O)C2)cc1OC1CCCC1 (stereo not given)	11.2 ± 9.9
COc1ccc(CNC(=O)C(NS(=O)(=O)c2ccc3nc(C)sc3c2)C(C)C)cc1 (stereo not given)	6.87 ± 4
COc1cc(Cc2cnc(N)nc2N)cc(OC)c1OC	16.3 ± 11
CS(=O)(=O)c1ccc(Oc2ccc(Cl)cc2)cc1	13.1 ± 9.1
O=C(/C=C\n1cnc(-c2cc(C(F)(F)F)cc(C(F)(F)F)c2)n1)NNc1ccccn1	7.21 ± 3.6
CC(C)(C)c1ccc(Oc2ccc(N)cc2)cc1	11.1 ± 5.3
O=C1NC(=O)C(Br)=C1Br	30.7 ± 9.8
COc1ccc(CNC(=O)C2CCN([C@H](C)c3cccc4ccccc34)CC2)cc1	15.7 ± 6.6
CC(=O)N1CCN(c2ccc(OCC3COC(Cn4ccnc4)(c4ccc(Cl)cc4Cl)O3)cc2)CC1 (stereo not given)	18 ± 6.4
CC(Oc1ccc(Cl)cc1Cl)C(=O)NCc1ccc2c(c1)OCO2 (stereo not given)	14.5 ± 9.6
